Reference: article PMC8384837, “Expanding the binding specificity for RNA recognition by a PUF domain”

Key:
Experiment in all cases: yeast three-hybrid, YBZ-1, SC-Leu-His + 0.5 mM 3-AT, 4 days
Conditions in all cases: tags: N-Gal4 AD-HA kept; label: inside an RPR1-promoter hybrid RNA with tandem MS2 sites; ssRNA
PUM1 PUF domain R8-RRN = PUM1 PUF domain R8-RRN (Homo sapiens, UniProt Q14671 828-1176, N1122R;Y1123R;Q1126N)
In short: (§1)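 The interaction score is the log change in how often each variant appears, from input to selection. Frequencies came from PCR-amplified, Illumina-sequenced repeat regions of Pumilio-1 PUF domain libraries grown in strain YBZ-1 (LexA–MS2 coat fusion, HIS3 reporter) alongside matching RNA elements. Input plates were SC-Leu and selection plates were SC-Leu-His + 0.5 mM 3-AT, each for four days, and the log2 calculation used a pseudocount of 1 where a variant was absent.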

PUM1 PUF domain R5-VHL = PUM1 PUF domain R5-VHL (Homo sapiens, UniProt Q14671 828-1176, C1007V;R1008H;Q1011L)
Chain of PUM1 PUF domain R5-VHL (Q14671 828-1176 C1007V/R1008H/Q1011L): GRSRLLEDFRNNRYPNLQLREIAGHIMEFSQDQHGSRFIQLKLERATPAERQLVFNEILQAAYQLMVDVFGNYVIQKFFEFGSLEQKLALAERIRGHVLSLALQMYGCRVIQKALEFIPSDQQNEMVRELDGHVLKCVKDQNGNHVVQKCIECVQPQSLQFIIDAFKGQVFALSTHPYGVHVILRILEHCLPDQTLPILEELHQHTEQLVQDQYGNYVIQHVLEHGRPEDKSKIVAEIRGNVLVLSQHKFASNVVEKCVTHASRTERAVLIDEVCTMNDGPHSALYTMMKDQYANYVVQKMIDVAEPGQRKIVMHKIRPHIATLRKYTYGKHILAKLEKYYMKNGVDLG
In short: as §1

PUM1 PUF domain R5-GFM = PUM1 PUF domain R5-GFM (Homo sapiens, UniProt Q14671 828-1176, C1007G;R1008F;Q1011M)
Chain of PUM1 PUF domain R5-GFM (Q14671 828-1176 C1007G/R1008F/Q1011M): as the sequence (Q14671 828-1176 C1007V/R1008H/Q1011L) above, with V180G, H181F, L184M counted along it
In short: as §1

PUM1 PUF domain R3-FRW = PUM1 PUF domain R3-FRW (Homo sapiens, UniProt Q14671 828-1176, C935F;Q939W)
Chain of PUM1 PUF domain R3-FRW (Q14671 828-1176 C935F/Q939W): as the sequence (Q14671 828-1176 C1007V/R1008H/Q1011L) above, with C108F, Q112W, V180C, H181R, L184Q counted along it
In short: as §1

PUM1 PUF domain R1-KSL = PUM1 PUF domain R1-KSL (Homo sapiens, UniProt Q14671 828-1176, S863K;R864S;Q867L)
Chain of PUM1 PUF domain R1-KSL (Q14671 828-1176 S863K/R864S/Q867L): as the sequence (Q14671 828-1176 C1007V/R1008H/Q1011L) above, with S36K, R37S, Q40L, V180C, H181R, L184Q counted along it
In short: as §1

PUM1 PUF domain R3-QPS = PUM1 PUF domain R3-QPS (Homo sapiens, UniProt Q14671 828-1176, C935Q;R936P;Q939S)
Chain of PUM1 PUF domain R3-QPS (Q14671 828-1176 C935Q/R936P/Q939S): as the sequence (Q14671 828-1176 C1007V/R1008H/Q1011L) above, with C108Q, R109P, Q112S, V180C, H181R, L184Q counted along it
In short: as §1

PUM1 PUF domain R4-GNV = PUM1 PUF domain R4-GNV (Homo sapiens, UniProt Q14671 828-1176, N971G;H972N;Q975V)
Chain of PUM1 PUF domain R4-GNV (Q14671 828-1176 N971G/H972N/Q975V): as the sequence (Q14671 828-1176 C1007V/R1008H/Q1011L) above, with N144G, H145N, Q148V, V180C, H181R, L184Q counted along it
In short: as §1

PUM1 PUF domain R4-QGG = PUM1 PUF domain R4-QGG (Homo sapiens, UniProt Q14671 828-1176, N971Q;H972G;Q975G)
Chain of PUM1 PUF domain R4-QGG (Q14671 828-1176 N971Q/H972G/Q975G): as the sequence (Q14671 828-1176 C1007V/R1008H/Q1011L) above, with N144Q, H145G, Q148G, V180C, H181R, L184Q counted along it
In short: as §1

Chain of PUM1 PUF domain R8-RRN (Q14671 828-1176 N1122R/Y1123R/Q1126N): as the sequence (Q14671 828-1176 C1007V/R1008H/Q1011L) above, with V180C, H181R, L184Q, N295R, Y296R, Q299N counted along it

For “GGCUAGAACUAGUGGAUCCCCCGGCGCCCGGCGGCUCGAGCCCGGGUAAGUGUAAAUAGUCUGCAUGCCGCCGGGCGCCAUGCCUGCAGGUCGACUCUAGAAAACAUG”, the binding signal (PUM1 PUF domain R8-RRN) was 2.81 log2 enrichment (interaction score), the binding signal (PUM1 PUF domain R5-VHL) was 2.67 log2 enrichment (interaction score) and the binding signal (PUM1 PUF domain R5-GFM) was 2.5 log2 enrichment (interaction score).
With “GGCUAGAACUAGUGGAUCCCCCGGCGCCCGGCGGCUCGAGCCCGGGUAAGUGUAAGUAGUCUGCAUGCCGCCGGGCGCCAUGCCUGCAGGUCGACUCUAGAAAACAUG” the binding signal (PUM1 PUF domain R3-FRW) was 4.16 log2 enrichment (interaction score).
“GGCUAGAACUAGUGGAUCCCCCGGCGCCCGGCGGCUCGAGCCCGGGUAAGUGUAAAUCGUCUGCAUGCCGCCGGGCGCCAUGCCUGCAGGUCGACUCUAGAAAACAUG” was tested, and the binding signal (PUM1 PUF domain R1-KSL) was 2.8 log2 enrichment (interaction score).
For “GGCUAGAACUAGUGGAUCCCCCGGCGCCCGGCGGCUCGAGCCCGGGUAAGUGUAAUUAGUCUGCAUGCCGCCGGGCGCCAUGCCUGCAGGUCGACUCUAGAAAACAUG”, the binding signal (PUM1 PUF domain R3-QPS) was 3.41 log2 enrichment (interaction score).
With “GGCUAGAACUAGUGGAUCCCCCGGCGCCCGGCGGCUCGAGCCCGGGUAAGUGUACAUAGUCUGCAUGCCGCCGGGCGCCAUGCCUGCAGGUCGACUCUAGAAAACAUG” the binding signal (PUM1 PUF domain R4-GNV) was 1.41 log2 enrichment (interaction score) and the binding signal (PUM1 PUF domain R4-QGG) was 1.65 log2 enrichment (interaction score).
“GGCUAGAACUAGUGGAUCCCCCGGCGCCCGGCGGCUCGAGCCCGGGUAAGUGUAUAUAGUCUGCAUGCCGCCGGGCGCCAUGCCUGCAGGUCGACUCUAGAAAACAUG” was tested, and the binding signal (PUM1 PUF domain R4-GNV) was 2.92 log2 enrichment (interaction score) and the binding signal (PUM1 PUF domain R4-QGG) was 2.98 log2 enrichment (interaction score).
In the case of “GGCUAGAACUAGUGGAUCCCCCGGCGCCCGGCGGCUCGAGCCCGGGUAAGUGUGAAUAGUCUGCAUGCCGCCGGGCGCCAUGCCUGCAGGUCGACUCUAGAAAACAUG”, the binding signal (PUM1 PUF domain R5-GFM) is reported as 2.5 log2 enrichment (interaction score).
